The source of these data is PubChem BioAssay (Tox21).

Values joined by “and” are separate entries in the source; they are usually repeats but may differ in a detail not shown here. Equal entries are not always repeated. Inconclusive results are not listed. Some compounds were tested as several samples or in several runs, with calls that do not always agree. Active and inactive are the calls of the source. Unless noted, calls come from the whole dose curve; as a rule, active = well fitted curve in the direction sought with a large enough effect in the repeat runs; inconclusive = weak or mixed curves; inactive = no such curve, though single readings can be large; an effect the other way counts as inactive or inconclusive.

Assay [1] is described as follows: qHTS assay to identify small molecule antagonists of the estrogen receptor alpha (ER-alpha) signaling pathway using the BG1 cell line in the presence of 0.1 nM 17-beta-estradiol - cell viability counter screen (AID 1259241). Note: nearly all actives have a fitted effect of over 40% in size. The method, boiled down: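 Viability in VM7Luc4E2 cells after 22 hr compound exposure under 0.1 nM 17beta-estradiol stimulation, by CellTiter-Fluor.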

A short description of assay [2]: qHTS assay to identify small molecule antagonists of the androgen receptor (AR) signaling pathway using the MDA cell line in the presence of 0.5 nM R1881 - cell viability counter screen (AID 1259242). Note: nearly all actives have a fitted effect of over 45% in size. The method, boiled down:
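qHTS format. MDA-kb2 (MMTV-luc, AR/GR responsive) + cpd + 0.5 nM R1881 final, 16 hr 37C/0% CO2 → CellTiter-Fluor 30 min → fluorescence intensity.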

For assay [3], the target named is Androgen receptor (Homo sapiens) (UniProt P10275). The experiment in a line: qHTS assay to identify small molecule antagonists of the androgen receptor (AR) signaling pathway using the MDA cell line in the presence of 0.5 nM R1881 (AID 1259243). Note: nearly all actives have a fitted effect of over 50% in size. The method in brief: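 Antagonist mode quantitative HTS in MDA-kb2 MMTV-luciferase cells, agonist R1881 at 0.5 nM final, 16 hr exposure at 37C and 0% CO2, luminescent detection.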
Androgen receptor (Homo sapiens), sequence (P10275 whole entry, looked up): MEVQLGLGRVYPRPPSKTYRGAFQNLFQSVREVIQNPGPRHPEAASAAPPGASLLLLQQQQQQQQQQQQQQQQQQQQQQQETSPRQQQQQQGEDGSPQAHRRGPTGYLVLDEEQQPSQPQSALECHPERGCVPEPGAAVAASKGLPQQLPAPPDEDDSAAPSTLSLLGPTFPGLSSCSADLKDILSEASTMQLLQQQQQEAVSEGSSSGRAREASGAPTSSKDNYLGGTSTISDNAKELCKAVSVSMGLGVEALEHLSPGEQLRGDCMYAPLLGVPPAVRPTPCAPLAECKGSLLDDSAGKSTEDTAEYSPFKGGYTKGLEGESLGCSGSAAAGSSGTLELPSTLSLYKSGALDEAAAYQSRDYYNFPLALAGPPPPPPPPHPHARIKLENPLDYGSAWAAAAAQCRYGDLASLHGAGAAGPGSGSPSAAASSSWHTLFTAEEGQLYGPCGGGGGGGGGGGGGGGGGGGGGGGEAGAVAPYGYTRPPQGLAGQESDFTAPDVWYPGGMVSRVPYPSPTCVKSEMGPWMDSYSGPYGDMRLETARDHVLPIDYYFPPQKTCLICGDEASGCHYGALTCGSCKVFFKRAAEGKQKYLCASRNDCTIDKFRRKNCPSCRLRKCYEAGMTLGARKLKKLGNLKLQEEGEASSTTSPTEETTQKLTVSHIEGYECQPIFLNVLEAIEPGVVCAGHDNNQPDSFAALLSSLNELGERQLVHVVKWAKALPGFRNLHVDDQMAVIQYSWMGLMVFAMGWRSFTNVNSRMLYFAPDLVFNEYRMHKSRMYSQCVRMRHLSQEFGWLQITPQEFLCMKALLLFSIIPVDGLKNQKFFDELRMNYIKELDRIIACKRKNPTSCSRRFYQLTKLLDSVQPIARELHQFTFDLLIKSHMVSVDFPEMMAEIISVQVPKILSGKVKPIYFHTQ
In general terms: In qHTS, concentration-response curves come from the screen itself.

The nature of assay [4]: qHTS assay to identify small molecule HDAC inhibitors (AID 1259364).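 Note: wild-type HCT-116 cells with endogenous class I/II HDAC activity; top concentration of the series differs between compounds; nearly all actives have a fitted effect of over 45% in size.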 The method, boiled down: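 Quantitative high-throughput format: overnight-seeded HCT-116 cells got compounds for 2 hr at 37C; HDAC-Glo I/II reagent added, 30 min RT, luminescence measured.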
A short description of assay [5]: qHTS assay to identify small molecule HDAC inhibitors - cell viability counter screen (AID 1259365). Note: series mostly up to about 92 µM; nearly all actives have a fitted effect of over 50% in size. The method, boiled down:
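Cytotoxicity was gauged in wild-type HCT-116 cells after a brief 2hr treatment with DMSO-dissolved compounds at 37C and 5% CO2, using CellTiter-Glo luminescence developed for 30min at room temperature.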

A short description of assay [6]: qHTS assay to identify small molecule agonists of the sonic hedgehog signaling (Shh) pathway - cell viability counter screen (AID 1259366). Note: nearly all actives have a fitted effect of over 50% in size. The method, boiled down:
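Stable Gli1-Luc NIH/3T3 clone, 2,000 cells/well. Compound exposure 24hr at 37C. Read-out: CellTiter-Fluor fluorescence.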

Assay [7] is described as follows: qHTS assay to identify small molecule antagonists of the sonic hedgehog signaling (Shh) pathway - cell viability counter screen (AID 1259367). Note: nearly all actives have a fitted effect of over 55% in size. The method in brief:
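Cytotoxicity was assessed in parallel with Shh reporter activity by measuring live-cell protease fluorescence (CellTiter-Fluor) in NIH/3T3 cells stably carrying Gli1-Luc, treated with compound under conditioned medium stimulation for 23 hr plus 1 hr reagent incubation.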

Assay [8] in a line: qHTS assay to identify small molecule agonists of the sonic hedgehog signaling (Shh) pathway (AID 1259368; calls by dose curve;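 note: NIH/3T3-derived 3T3Gli1-Luc cells carrying a stable Gli1-driven firefly luciferase reporter; series mostly up to about 92 µM; nearly all actives have a fitted effect of over 15% in size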). The method, boiled down: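 Quantitative high-throughput format using a Gli1-driven firefly luciferase reporter line derived from NIH/3T3 cells. After a 24 hr compound treatment at 37 C and 5% CO2, luminescence reported Gli1 response element activity.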
Assay [9] can be described thus: qHTS assay to identify small molecule antagonists of the sonic hedgehog signaling (Shh) pathway (AID 1259369; calls by dose curve; note: nearly all actives have a fitted effect of over 45% in size; note: potency is the fitted concentration of half-maximal effect). The method, boiled down: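 Stable Gli1-Luc reporter NIH/3T3 clone; quantitative HTS in stimulated mode with conditioned medium. Luminescence measured after 24hr compound treatment at 37 C.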
Assay [10] concerns the target Estrogen receptor beta (Homo sapiens) (UniProt Q92731). The experiment in a line: qHTS assay to identify small molecule agonists of the estrogen receptor beta (ER-beta) signaling pathway (AID 1259377; active = well fitted activation curve with a large enough effect in the signal ratio in the repeat runs, not every such curve was filed as active; the % refers to the signal ratio). The method, boiled down:
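Measured by fluorescence intensity from a B/G FRET beta-lactamase substrate (2 h, room temperature) in ER-beta-UAS-bla HEK293T cells treated with DMSO-dissolved compounds for 16 hr at 37C and 5% CO2.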

Assay [11] has the same target. The experiment in a line: qHTS assay to identify small molecule antagonists of the estrogen receptor beta (ER-beta) signaling pathway (AID 1259378; active = well fitted inhibition curve with a large enough effect in the signal ratio in the repeat runs, not every such curve was filed as active; the % refers to the signal ratio). The method in brief:
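ER-beta-UAS-bla HEK293T (GripTite) cells in 2% charcoal-stripped FBS medium were preincubated 6 hr at 37C, dosed with compound, then stimulated with 1 nM E2 (final) for 16 hr; beta-lactamase reporter read by B/G FRET fluorescence after 2 hr substrate loading.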

Assay [12] in a line: qHTS assay to identify small molecule agonists of the androgen receptor (AR) signaling pathway in the presence of an antagonist - cell viability counter screen (AID 1259379).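 Note: MDA-kb2 human breast cancer cells carrying an MMTV luciferase reporter; series mostly up to about 92 µM; nearly all actives have a fitted effect of over 25% in size.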 The method, boiled down: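 Nilutamide-containing (3.0uM final) MDA-kb2 cultures, 3,000 cells/well, were treated with compounds across 15 concentrations. After 16 hr at 37C with no CO2, cell viability was determined by CellTiter-Fluor fluorescence in the luciferase assay wells.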

A short description of assay [13]: qHTS assay to identify small molecule agonists of the estrogen receptor beta (ER-beta) signaling pathway - cell viability counter screen (AID 1259380). Note: nearly all actives have a fitted effect of over 30% in size. The method in brief:
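Steps: plate ER-beta-UAS-bla HEK293T cells, rest 6 hr; add compounds in DMSO; incubate 16 hr at 37C, 5% CO2; add FRET substrate 2 hr; add CellTiter-Glo, wait 30 min at room temperature; read luminescence.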

Assay [14] has as its target Androgen receptor (Homo sapiens) (UniProt P10275). Put plainly: qHTS assay to identify small molecule agonists of the androgen receptor (AR) signaling pathway in the presence of an antagonist (AID 1259381; calls by dose curve; note: nearly all actives have a fitted effect of over 15% in size; note: potency is the fitted concentration of half-maximal effect). The method in brief:
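Reporter-gene luminescence from MDA-kb2 cells exposed 16hr at 37C (0% CO2) to 15-point compound titrations with 3.0uM final nilutamide as AR antagonist.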

The nature of assay [15]: qHTS assay to identify small molecule antagonists of the estrogen receptor beta (ER-beta) signaling pathway - cell viability counter screen (AID 1259382). Note: series mostly up to about 92 µM; nearly all actives have a fitted effect of over 55% in size. The method, boiled down:
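Viability is scored by CellTiter-Glo luminescence (30 min, room temperature) in ER-beta-UAS-bla HEK293T wells already read for reporter fluorescence. Compound exposure lasts 16 hr at 37C alongside 1nM 17-beta-estradiol in charcoal-stripped serum medium.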

The nature of assay [16]: qHTS assay to identify small molecule agonists or antagonists of the thyroid stimulating hormone receptor (TSHR) signaling pathway - wild type cell line counter screen (AID 1259384; calls by dose curve). The method, boiled down: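 Wild-type HEK293 cells were plated 18 h at 37 C/5% CO2, pin-dosed with compound plus Ro20-1724 medium, held 30 min at room temperature, then given cAMP-d2 and anti-cAMP-cryptate; fluorescence was read after 1 h. Fifteen concentrations, triplicate.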

For assay [17], the target named is Thyrotropin receptor (Homo sapiens) (UniProt P16473). The experiment in a line: qHTS assay to identify small molecule antagonists of the thyroid stimulating hormone receptor (TSHR) signaling pathway (AID 1259385; calls by dose curve; note: nearly all actives have a fitted effect of over 20% in size). The method in brief: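 TSHR-HEK293 cells were plated and held 18 h at 37C/5% CO2, then given compound plus Ro20-1724 and stimulated with TSH at 1.5 ng/mL final. After 30 min at room temperature, cAMP was detected with cAMP-d2/anti-cAMP-cryptate (1 h) by fluorescence.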
Thyrotropin receptor (Homo sapiens), sequence (P16473 whole entry, looked up): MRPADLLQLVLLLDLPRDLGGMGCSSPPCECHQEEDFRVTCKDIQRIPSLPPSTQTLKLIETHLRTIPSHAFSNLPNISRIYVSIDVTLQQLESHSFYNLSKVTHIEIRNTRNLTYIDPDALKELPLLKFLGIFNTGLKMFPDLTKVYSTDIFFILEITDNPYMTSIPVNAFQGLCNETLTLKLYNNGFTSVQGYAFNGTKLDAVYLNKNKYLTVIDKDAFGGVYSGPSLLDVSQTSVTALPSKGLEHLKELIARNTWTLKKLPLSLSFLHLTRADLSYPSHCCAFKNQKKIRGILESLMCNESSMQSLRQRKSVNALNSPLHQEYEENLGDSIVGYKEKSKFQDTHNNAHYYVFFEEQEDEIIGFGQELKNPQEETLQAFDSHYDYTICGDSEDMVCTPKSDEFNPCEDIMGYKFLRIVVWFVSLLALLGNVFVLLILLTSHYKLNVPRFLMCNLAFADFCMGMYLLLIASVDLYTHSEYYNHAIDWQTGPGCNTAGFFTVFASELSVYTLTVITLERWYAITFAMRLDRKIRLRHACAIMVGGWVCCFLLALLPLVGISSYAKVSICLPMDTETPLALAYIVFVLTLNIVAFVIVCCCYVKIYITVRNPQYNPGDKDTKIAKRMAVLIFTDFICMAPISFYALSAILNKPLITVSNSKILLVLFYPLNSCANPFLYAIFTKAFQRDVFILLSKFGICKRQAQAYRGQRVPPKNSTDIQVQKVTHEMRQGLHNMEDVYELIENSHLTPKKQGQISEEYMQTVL

Assay [18] in a line: qHTS assay to identify small molecule phospholipidosis (PLD) inducers (AID 1259344; active = well fitted curve in the direction sought with a large enough effect; an effect the other way counts as inactive or inconclusive). The method, boiled down:
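Cells (HepG2, 900 per well) attach for 4 h, receive LipidTOX Red and compound together, incubate 24 h at 37 C, are fixed 30 min with paraformaldehyde/Hoechst, then imaged at one site per well.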

Assay [19] deals with Estrogen receptor (Homo sapiens) (UniProt P03372). The experiment in a line: qHTS assay to identify small molecule agonists of the estrogen receptor alpha (ER-alpha) signaling pathway in the presence of an antagonist (AID 1259383; calls by dose curve; note: nearly all actives have a fitted effect of over 15% in size; note: potency is the fitted concentration of half-maximal effect; for activation: top concentration of the series differs between compounds). The method in brief: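 Readout was ERE-driven luciferase luminescence in VM7Luc4E2 cells, which express full-length ER-alpha endogenously. Compounds were tested at 15 concentrations for 22hr alongside 10.0nM ICI-182,780 (final concentration).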
Estrogen receptor (Homo sapiens), sequence (P03372 whole entry, looked up): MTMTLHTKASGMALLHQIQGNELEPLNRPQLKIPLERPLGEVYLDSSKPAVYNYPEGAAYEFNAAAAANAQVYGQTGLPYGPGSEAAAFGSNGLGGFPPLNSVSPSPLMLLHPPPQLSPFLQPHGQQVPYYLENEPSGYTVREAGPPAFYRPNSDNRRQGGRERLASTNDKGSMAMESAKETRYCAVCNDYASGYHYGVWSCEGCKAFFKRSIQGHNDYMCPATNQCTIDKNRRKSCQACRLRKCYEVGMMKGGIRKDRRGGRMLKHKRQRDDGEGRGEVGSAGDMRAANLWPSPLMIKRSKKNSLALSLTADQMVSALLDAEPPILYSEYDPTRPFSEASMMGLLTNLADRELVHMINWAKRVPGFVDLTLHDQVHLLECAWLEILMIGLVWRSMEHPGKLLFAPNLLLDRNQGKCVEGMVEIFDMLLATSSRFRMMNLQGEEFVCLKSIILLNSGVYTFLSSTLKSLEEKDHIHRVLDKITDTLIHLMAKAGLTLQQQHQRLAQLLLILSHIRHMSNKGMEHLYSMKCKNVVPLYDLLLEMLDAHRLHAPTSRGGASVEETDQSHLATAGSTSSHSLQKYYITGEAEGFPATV

Assay [20] has the same target. Put plainly: qHTS assay to identify small molecule antagonists of the estrogen receptor alpha (ER-alpha) signaling pathway using the BG1 cell line in the presence of 0.1 nM 17-beta-estradiol (AID 1259244). Note: nearly all actives have a fitted effect of over 50% in size. The method, boiled down: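 Reporter is a stably transfected luciferase under four estrogen responsive elements in VM7Luc4E2 cells expressing native full-length ER-alpha; inhibition of 0.1 nM (final) 17beta-estradiol-driven signal over 22 h is read by luminescence.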
% is set by controls: 0 for no effect and ±100 for the full control effect.

Estrogen receptor beta (Homo sapiens), sequence (Q92731 whole entry, looked up): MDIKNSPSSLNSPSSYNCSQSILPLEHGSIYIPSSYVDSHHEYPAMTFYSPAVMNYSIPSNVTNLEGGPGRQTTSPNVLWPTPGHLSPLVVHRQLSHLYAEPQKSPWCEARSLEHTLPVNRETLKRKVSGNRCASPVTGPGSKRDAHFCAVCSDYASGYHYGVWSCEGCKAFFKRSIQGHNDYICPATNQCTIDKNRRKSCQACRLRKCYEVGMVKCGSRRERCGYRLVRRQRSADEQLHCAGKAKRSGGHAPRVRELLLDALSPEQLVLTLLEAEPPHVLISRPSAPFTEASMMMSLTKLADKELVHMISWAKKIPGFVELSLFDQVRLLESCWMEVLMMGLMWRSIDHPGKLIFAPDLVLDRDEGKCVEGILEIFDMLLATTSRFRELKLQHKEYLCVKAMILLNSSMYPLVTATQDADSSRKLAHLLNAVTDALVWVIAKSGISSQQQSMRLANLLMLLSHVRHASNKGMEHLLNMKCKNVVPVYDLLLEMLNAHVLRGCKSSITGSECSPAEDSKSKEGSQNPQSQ

On to `ClCc1ccccc1Cl`, for which the Potency result in [1], in assay [2], in assay [3], in assay [4], in assay [5] and in assay [6] was “inactive” throughout. The Potency entry in assay [7], in [8], in assay [9], in assay [10], in assay [11] and in assay [12] was “inactive” each time. Besides, the Potency entry in [13], in assay [14], in assay [15] and in [17] was “inactive” in each case. In assay [16], the molecule was called inactive.

With `CCC1(C2=NCCN2)Cc2ccccc2O1` (centres undefined), the Potency entry in assay [1], in [2], in assay [3], in [5], in assay [6] and in assay [7] was “inactive” in each case. Further, the Potency result in assay [8], in assay [9], in assay [13], in assay [14], in [15] and in assay [17] was “inactive” throughout. The molecule was classed as inactive in [18] and in [16]. In addition, in assay [19], the Potency is 3.35 µM (active).

In the case of `CN(C)N`, the Potency entry in assay [1], in [2], in [3], in assay [4], in assay [5] and in assay [6] was “inactive” in each case. Further, the Potency entry in assay [8], in assay [9], in [10], in assay [11], in assay [12] and in [13] was “inactive” each time. For the same molecule, the Potency result in assay [14], in assay [15] and in [17] was “inactive” each time. In addition, the molecule was classed as inactive in [16].

For `CCC1(CCC(C)C)C(=O)NC(=O)NC1=O`, the Potency result in assay [1], in [2], in assay [3], in assay [4], in assay [5] and in assay [6] was “inactive” throughout. In addition, the Potency result in [7], in [8], in assay [9], in assay [10], in assay [11] and in [12] was “inactive” in each case. Also, the Potency entry in assay [13], in assay [14] and in assay [15] was “inactive” throughout. Besides, the molecule was classed as inactive in [18].

For `Nc1c(Br)cc(Br)c2c1C(=O)c1ccccc1C2=O`, the activity change, negative = cytotoxicity was -0.0291% [at 19 µM] (inactive) in assay [1]; -8.35% [at 19 µM] (inactive) in [5]; -5.97% [at 19 µM] (inactive) in [12]; -3.72% [at 19 µM] (inactive) in [13]; 0.853% [at 19 µM] (inactive) in assay [15]. Also, the viability change, negative = cytotoxic was 2.34% [at 19 µM] (inactive) in [2] and -3.04% [at 19 µM] (inactive) in [7]. Further, the activity, negative = inhibition in [3] was -15.1% [at 19 µM] (inactive). The activity change, negative = inhibition in assay [20] was 16.5% [at 19 µM] (inactive); in assay [9], -1.9% [at 19 µM] (inactive); in [17], -1.61% [at 19 µM] (inactive). Also, in [8], the activity change was 9.18% [at 18.9 µM, stronger effect = higher value] (inactive). Moreover, the activation in [14] was 0.208% [at 19 µM] (inactive); in assay [19] it was 1.8% [at 19 µM] (inactive). The cAMP activity change in assay [16] was 2.44% [at 18.9 µM] (inactive).

On to `O=C(O)CCCOc1ccc(Cl)cc1Cl`, for which the Potency entry in [1], in [2], in assay [3], in assay [5], in [6] and in assay [8] was “inactive” in each case. In addition, the Potency entry in assay [11], in assay [12], in assay [13] and in assay [15] was “inactive” in each case. Further, the result in assay [18] and in assay [16] was inactive. Moreover, the Potency entry in assay [9] is “inactive and 44 µM (active)”; in assay [14], “inactive and 55.4 µM (active)”.

Take `COC1CC(=C(c2cccs2)c2cccs2)C[N+](C)(C)C1` (centres undefined): the Potency result in assay [1], in assay [2], in assay [20], in assay [4], in assay [5] and in assay [6] was “inactive” in each case. Moreover, the Potency result in [7], in assay [8], in assay [9], in [13], in [15] and in assay [19] was “inactive” each time. The Potency entry in assay [17] was “inactive”. Moreover, the outcome in assay [18] and in assay [16] was inactive.

On to `CCOP(=S)(S)OCC`, for which the Potency result in assay [1], in assay [2], in assay [3], in assay [20], in [4] and in assay [5] was “inactive” throughout. Further, the Potency entry in assay [6], in assay [8], in [9], in assay [12], in assay [13] and in [14] was “inactive” each time. For the same molecule, the Potency entry in assay [15], in assay [19] and in assay [17] was “inactive” in each case. Besides, the molecule was classed as inactive in assay [16].
